The record followed here is ChEMBL document CHEMBL1961873, “Compounds: GSK PKIS; Assays: Nanosyn kinase panel” (2012).

As a reminder, the inhibition is the relative decrease from the control value, in per cent.

The structures appear in SMILES notation.
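Also: reported values are mean inhibition of PAK2, averaged over measurements.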

Serine/threonine-protein kinase PAK 2 (Homo sapiens), sequence (Q13177 whole entry): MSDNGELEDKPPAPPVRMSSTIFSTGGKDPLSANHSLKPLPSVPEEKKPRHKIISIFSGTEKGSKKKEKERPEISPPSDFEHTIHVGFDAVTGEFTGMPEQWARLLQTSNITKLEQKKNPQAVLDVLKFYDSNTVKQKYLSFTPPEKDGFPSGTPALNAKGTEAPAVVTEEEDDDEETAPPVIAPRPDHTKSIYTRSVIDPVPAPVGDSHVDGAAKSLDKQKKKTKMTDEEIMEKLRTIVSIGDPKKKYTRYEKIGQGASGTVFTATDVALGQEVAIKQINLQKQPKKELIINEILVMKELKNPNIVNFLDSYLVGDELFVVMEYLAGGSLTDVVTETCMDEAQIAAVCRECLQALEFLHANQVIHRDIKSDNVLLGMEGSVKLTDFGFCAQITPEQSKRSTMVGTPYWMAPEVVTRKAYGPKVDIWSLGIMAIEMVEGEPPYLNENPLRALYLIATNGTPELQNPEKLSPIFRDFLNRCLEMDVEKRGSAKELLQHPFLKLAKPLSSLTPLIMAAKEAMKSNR

This assay addresses Serine/threonine-protein kinase PAK 2 (Homo sapiens) (UniProt Q13177). The note with it: at 1 µM.
With `O=C(Nc1n[nH]c2nc(-c3ccc(O)cc3)c(Br)cc12)C1CC1`, the inhibition stood at 3.87%.

Turning to `Fc1ccc(-c2ncn(CCCN3CCOCC3)c2-c2ccncc2)cc1`, the inhibition is -0.77%.

For `COc1ccc2cc(-c3c(-c4ccncc4)nc(-c4ccc([S+](C)[O-])cc4C)n3C)ccc2c1` (stereo unspecified), the inhibition was -1.27%.

`c1ccc(Oc2ccc(Nc3ncc(-c4ccccc4)o3)cc2)cc1`: the inhibition is -0.36%.

For the compound `C[C@@H](Oc1cc(-n2cnc3ccc(OC4CCN(C)CC4)cc32)sc1C(N)=O)c1ccccc1Cl`, the inhibition was 2.5%.

Turning to `NC(=O)c1cc(-c2ccncc2)cc(-c2ccccc2)c1N`, the inhibition turned out to be 2.41%.

Turning to `O=C(NCC1CC1)c1ccc(-c2cccc(C(=O)NC3CC3)c2)cc1`, the inhibition worked out at 1.58%.

Regarding `O=C1Nc2ccccc2/C1=C/Nc1ccc(-n2cncn2)cc1`, the inhibition was found to be 2.17%.

Turning to `CN(C)c1ccc2c(c1)/C(=C/Nc1ccc(S(N)(=O)=O)cc1)C(=O)N2`, the inhibition came out at 0.6%.

`C[C@@H](Oc1cc(-n2cnc3ccc(OCC4CCN(C)CC4)cc32)sc1C(N)=O)c1ccccc1Cl`: the inhibition is 3.81%.

For the compound `CN(C)CCCNc1nccc(-c2c(-c3ccc(F)cc3)nn3cc(C(F)(F)F)ccc23)n1`, the inhibition is 1.67%.

With `COc1ccc2ncn(-c3cc(O[C@H](C)c4ccccc4Cl)c(C(N)=O)s3)c2c1`, the inhibition came to 1.19%.

As to `CN(C)CCOc1ccc(-c2cc(-c3ccc4c(c3)CCC4=NO)c(-c3ccncc3)o2)cc1`, the inhibition is -2.82%.

`Cc1nnc(-c2ccc(C)c(-c3ccc(C(=O)NCc4ccc(Cl)cc4)cc3)c2)o1`: the inhibition worked out at 1.24%.

As for `O=C(Nc1n[nH]c2nc(-c3ccco3)ccc12)C1CC1`, the inhibition was -0.03%.

In the case of `CCc1ccc(Oc2nccc(-c3c(-c4ccc(F)cc4)ncn3C3CCNCC3)n2)cc1`, the inhibition is 2.44%.
